# Measurements published in PubChem BioAssay (EPA / NIEHS).
# Active and inactive are the calls of the source. Rule for the calls: active = hit-call score of the fitted dose curve at least 0.9, where 1 is the maximum; inactive = score below 0.9.
# Experiments:
# Conditions in all cases: mRNA level, 48 h; actives raise or lower the signal
# [1] = read-out: Apoptosis regulator Bcl-2 (Homo sapiens) (UniProt P10415); test: LTEA_HepaRG_BCL2: Life Technologies and Expression Analysis (LTEA) Assay for Bcl-2 gene using HepaRG (AID 2283475)
# Summary of the method: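 Differentiated HepaRG cells in serum-free induction medium were exposed for 48 h to eight half-log concentrations up to 100 uM in 0.5% DMSO, in duplicate. BCL2 mRNA was quantified by TaqMan qRT-PCR normalised to ACTB, GAPDH and POLR2A, with bidirectional fitting versus DMSO.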
# [2] = read-out: Bcl-2 (BID) gene, BID (gene 637); test: LTEA_HepaRG_BID: Life Technologies and Expression Analysis (LTEA) Assay for Bcl-2 (BID) gene using HepaRG (AID 2283476)
# Summary of the method: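 Differentiated HepaRG cells in serum-free induction medium were exposed in duplicate for 48 h to eight half-log concentrations up to 100 uM in 0.5% DMSO. BID mRNA was quantified by qRT-PCR, normalized to ACTB, GAPDH and POLR2A.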
# Caspase-3 (Homo sapiens) = Caspase-3 (Homo sapiens) (UniProt P42574); test: LTEA_HepaRG_CASP3: Life Technologies and Expression Analysis (LTEA) Assay for cysteine-aspartic acid protease (CASP3) using HepaRG (AID 2283477)
# Summary of the method: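 Expression of CASP3 was quantified by TaqMan qRT-PCR against three housekeeping genes (ACTB, GAPDH, POLR2A), bidirectionally versus 0.5% DMSO. HepaRG cultures received compounds in duplicate, top 100 uM with half-log steps, for 48 h in serum-free induction medium.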
# [3] = read-out: Cytochrome P450 (CYP24A1), CYP24A1 (gene 1591); test: LTEA_HepaRG_CYP24A1: Life Technologies and Expression Analysis (LTEA) Assay for Cytochrome P450 (CYP24A1) using HepaRG (AID 2283478)
# Summary of the method: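 mRNA of CYP24A1 quantified by TaqMan qRT-PCR (ACTB/GAPDH/POLR2A normalization) after 48 h chemical exposure of HepaRG cells, top concentration 100 uM, half-log steps, 0.5% DMSO vehicle, duplicates. Curves fitted bidirectionally against DMSO baseline.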
# [4] = read-out: Cytochrome P450 (CYP1A2), CYP1A2 (gene 1544); test: LTEA_HepaRG_CYP1A2: Life Technologies and Expression Analysis (LTEA) Assay for Cytochrome P450 (CYP1A2) using HepaRG (AID 2283479)
# Summary of the method: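 CYP1A2 transcript measured by TaqMan qRT-PCR against three housekeeping genes after 48-hour chemical exposure of HepaRG cells. Eight-point half-log series topping at 100 uM in 0.5% DMSO, duplicates; gain or loss fitted relative to vehicle.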
# [5] = read-out: cysteine-aspartic acid protease (CASP8), CASP8 (gene 841); test: LTEA_HepaRG_CASP8: Life Technologies and Expression Analysis (LTEA) Assay for cysteine-aspartic acid protease (CASP8) using HepaRG (AID 2283480)
# Summary of the method: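 HepaRG, 48 h exposure, duplicate wells; 8 conc, half-log from 100 uM, 0.5% DMSO. Serum-free induction medium. CASP8 mRNA by TaqMan qRT-PCR, norm. ACTB/GAPDH/POLR2A; gain/loss fitted vs DMSO.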
# [6] = read-out: Cytochrome P450 (CYP2B6), CYP2B6 (gene 1555); test: LTEA_HepaRG_CYP2B6: Life Technologies and Expression Analysis (LTEA) Assay for Cytochrome P450 (CYP2B6) using HepaRG (AID 2283481)
# Summary of the method: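 CYP2B6 transcript level quantified by qRT-PCR against three housekeeping genes, fitted bidirectionally relative to DMSO. HepaRG cultures received chemicals for 48 h, 8-point half-log series from 100 uM in 0.5% DMSO, duplicate wells, serum-free induction medium.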
# [7] = read-out: Cytochrome P450 2C19 (Homo sapiens) (UniProt P33261); test: LTEA_HepaRG_CYP2C19: Life Technologies and Expression Analysis (LTEA) Assay for CYP2C19 using HepaRG (AID 2283482)
# Summary of the method: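 CYP2C19 transcript levels by qRT-PCR, normalized to three housekeeping genes, in HepaRG cells after 48 h chemical exposure. Eight-point half-log series topping at 100 uM, 0.5% DMSO vehicle. Increases and decreases both fitted against DMSO.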
# CYP2C8 (gene 1558) = test: LTEA_HepaRG_CYP2C8: Life Technologies and Expression Analysis (LTEA) Assay for CYP2C8 using HepaRG (AID 2283483)
# Summary of the method: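 CYP2C8 mRNA induction or loss, by qRT-PCR normalized to ACTB/GAPDH/POLR2A, is read in HepaRG cells after 48 h treatment. Concentrations run from 100 uM down in half-log dilutions, with 0.5% DMSO as vehicle and baseline.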
# CYP2C9 (gene 1559) = test: LTEA_HepaRG_CYP2C9: Life Technologies and Expression Analysis (LTEA) Assay for CYP2C9 using HepaRG (AID 2283484)
# Summary of the method: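 Cells plated 48 h, switched to serum-free induction medium, then treated in duplicate for 48 h at eight concentrations (max 100 uM, 0.5% DMSO). RNA then analysed by qRT-PCR for CYP2C9; curves fitted in both directions relative to DMSO.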
# CYP2E1 (gene 1571) = test: LTEA_HepaRG_CYP2E1: Life Technologies and Expression Analysis (LTEA) Assay for CYP2E1 using HepaRG (AID 2283485)
# Summary of the method: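 HepaRG cells in serum-free induction medium exposed 48 h to test chemicals, 8 half-log concentrations up to 100 uM in 0.5% DMSO, duplicate. CYP2E1 mRNA by qRT-PCR, normalized to ACTB, GAPDH, POLR2A; bidirectional fit versus DMSO.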
# CYP4A11 (gene 1579) = test: LTEA_HepaRG_CYP4A11: Life Technologies and Expression Analysis (LTEA) Assay for CYP4A11 using HepaRG (AID 2283486)
# Summary of the method: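 Readout is CYP4A11 transcript level by qRT-PCR, normalized to three housekeeping genes and fitted bidirectionally against 0.5% DMSO. Human HepaRG cells were treated 48 h, in duplicate, with an 8-point half-log series topping at 100 uM.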
# [8] = read-out: DNA damage-inducible transcript 3 (DDIT3), DDIT3 (gene 1649); test: LTEA_HepaRG_DDIT3: Life Technologies and Expression Analysis (LTEA) Assay for DNA damage-inducible transcript 3 (DDIT3) using HepaRG (AID 2283488)
# Summary of the method: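 Differentiated human HepaRG cells in serum-free induction medium were exposed in duplicate for 48 h to 8 concentrations (top 100 uM, half-log steps, 0.5% DMSO). DDIT3 mRNA measured by TaqMan qRT-PCR, normalized to ACTB/GAPDH/POLR2A; bidirectional fit versus DMSO.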
# [9] = read-out: Pro-epidermal growth factor (Homo sapiens) (UniProt P01133); test: LTEA_HepaRG_EGF: Life Technologies and Expression Analysis (LTEA) Assay for Epidermal growth factor (EGF) using HepaRG (AID 2283489)
# Summary of the method: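 EGF transcript measured by Fluidigm TaqMan qRT-PCR with three housekeeping genes for normalization, 48 h after dosing HepaRG cultures in duplicate (top 100 uM, half-log steps, 0.5% DMSO vehicle). Gain or loss relative to DMSO fitted.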
# [10] = read-out: Early growth response protein 1 (EGR1) transcription factor, EGR1 (gene 1958); test: LTEA_HepaRG_EGR1: Life Technologies and Expression Analysis (LTEA) Assay for Early growth response protein 1 (EGR1) transcription factor using HepaRG (AID 2283490)
# Summary of the method: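 Read-out is EGR1 mRNA level by qRT-PCR, normalized to three housekeeping genes and analysed for gain or loss of signal against 0.5% DMSO. Source cells: human HepaRG, treated 48 h at up to 100 uM in half-log dilutions.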
# [11] = read-out: Ezrin (EZR), EZR (gene 7430); test: LTEA_HepaRG_EZR: Life Technologies and Expression Analysis (LTEA) Assay for Ezrin (EZR) using HepaRG (AID 2283491)
# Summary of the method: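 Read-out is EZR transcript level by qRT-PCR, normalized to three housekeeping genes and fitted bidirectionally against the DMSO control. Human HepaRG cells received test chemicals for 48 h at eight half-log concentrations up to 100 uM in 0.5% DMSO.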
# [12] = read-out: Cytochrome P450 3A7 (Homo sapiens) (UniProt P24462); test: LTEA_HepaRG_CYP3A7: Life Technologies and Expression Analysis (LTEA) Assay for CYP3A7 using HepaRG (AID 2283492)
# Summary of the method: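 CYP3A7 transcript measured by qRT-PCR (ACTB, GAPDH, POLR2A normalization) after 48 h chemical exposure of HepaRG cells in duplicate. Eight half-log concentrations, maximum 100 uM, 0.5% DMSO vehicle; bidirectional curve fitting against DMSO baseline.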
# CYP3A5 (gene 1577) = test: LTEA_HepaRG_CYP3A5: Life Technologies and Expression Analysis (LTEA) Assay for CYP3A5 using HepaRG (AID 2283493)
# Summary of the method: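 Differentiated HepaRG cells in serum-free induction medium were dosed 48 h with test chemicals (8-point half-log series, top 100 uM, 0.5% DMSO, duplicate). CYP3A5 mRNA measured by qRT-PCR, normalized to ACTB, GAPDH, POLR2A; bidirectional fit versus DMSO.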
# [13] = read-out: Fatty Acid-Binding Protein 1 (FABP1), FABP1 (gene 2168); test: LTEA_HepaRG_FABP1: Life Technologies and Expression Analysis (LTEA) Assay for Fatty Acid-Binding Protein 1 (FABP1) using HepaRG (AID 2283494)
# Summary of the method: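 HepaRG, 48 h post-plating switched to serum-free induction medium, then dosed 48 h (duplicate, 8 pts, ≤100 uM, 0.5% DMSO). RNA → Fluidigm TaqMan qRT-PCR, FABP1 normed to ACTB/GAPDH/POLR2A. Bidirectional curve fit vs DMSO.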
# Chain of Cytochrome P450 3A7 (Homo sapiens) (P24462 whole entry, looked up): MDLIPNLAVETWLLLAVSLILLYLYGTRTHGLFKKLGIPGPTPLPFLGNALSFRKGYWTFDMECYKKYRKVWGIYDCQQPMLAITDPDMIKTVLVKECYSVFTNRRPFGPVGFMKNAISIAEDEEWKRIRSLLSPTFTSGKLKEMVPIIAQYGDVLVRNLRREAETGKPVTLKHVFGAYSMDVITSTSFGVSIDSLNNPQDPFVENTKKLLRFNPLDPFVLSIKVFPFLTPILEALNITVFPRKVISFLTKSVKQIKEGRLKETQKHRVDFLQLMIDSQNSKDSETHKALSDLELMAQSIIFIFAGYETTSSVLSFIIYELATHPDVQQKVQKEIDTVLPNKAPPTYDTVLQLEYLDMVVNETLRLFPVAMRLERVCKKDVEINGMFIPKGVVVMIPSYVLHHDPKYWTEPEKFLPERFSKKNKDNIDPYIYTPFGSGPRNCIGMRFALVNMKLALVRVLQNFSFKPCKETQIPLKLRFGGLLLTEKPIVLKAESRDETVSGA
# Chain of Apoptosis regulator Bcl-2 (Homo sapiens) (P10415 whole entry, looked up): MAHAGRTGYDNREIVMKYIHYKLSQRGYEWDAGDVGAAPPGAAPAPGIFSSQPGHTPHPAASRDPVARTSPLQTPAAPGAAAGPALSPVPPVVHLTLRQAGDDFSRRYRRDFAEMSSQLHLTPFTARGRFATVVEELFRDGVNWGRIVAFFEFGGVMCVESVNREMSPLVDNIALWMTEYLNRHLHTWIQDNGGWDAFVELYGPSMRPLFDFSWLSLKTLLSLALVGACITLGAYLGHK
# Chain of Cytochrome P450 2C19 (Homo sapiens) (P33261 whole entry, looked up): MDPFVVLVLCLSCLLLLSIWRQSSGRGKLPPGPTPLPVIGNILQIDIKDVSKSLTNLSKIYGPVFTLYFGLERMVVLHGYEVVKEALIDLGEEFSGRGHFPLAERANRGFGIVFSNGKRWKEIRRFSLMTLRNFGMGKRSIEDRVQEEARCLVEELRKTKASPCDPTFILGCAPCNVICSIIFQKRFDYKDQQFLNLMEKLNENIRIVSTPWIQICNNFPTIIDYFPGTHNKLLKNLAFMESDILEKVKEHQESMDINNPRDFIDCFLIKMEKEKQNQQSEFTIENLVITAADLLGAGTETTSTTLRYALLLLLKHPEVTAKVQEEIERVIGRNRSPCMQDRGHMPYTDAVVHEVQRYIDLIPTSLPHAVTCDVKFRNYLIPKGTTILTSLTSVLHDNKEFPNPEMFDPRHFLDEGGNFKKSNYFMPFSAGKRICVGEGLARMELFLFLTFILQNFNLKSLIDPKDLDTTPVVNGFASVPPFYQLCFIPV
# Chain of Caspase-3 (Homo sapiens) (P42574 whole entry, looked up): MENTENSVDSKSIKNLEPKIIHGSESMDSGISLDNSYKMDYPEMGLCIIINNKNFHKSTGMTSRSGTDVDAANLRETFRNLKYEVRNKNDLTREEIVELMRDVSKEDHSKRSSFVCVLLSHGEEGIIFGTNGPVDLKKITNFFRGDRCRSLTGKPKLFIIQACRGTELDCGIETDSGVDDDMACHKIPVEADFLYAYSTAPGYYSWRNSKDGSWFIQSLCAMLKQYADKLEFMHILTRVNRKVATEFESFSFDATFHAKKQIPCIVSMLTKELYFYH
smiles,measurement,setting,value
CCCOC(=O)c1ccc(C(=O)OCCC)nc1,outcome,[1],inactive
same,outcome,[2],inactive
same,outcome,Caspase-3 (Homo sapiens),inactive
same,outcome,[3],inactive
same,AC50,[4],50 µM (active)
same,outcome,[5],inactive
same,outcome,[6],inactive
same,outcome,[7],inactive
same,outcome,CYP2C8 (gene 1558),inactive
same,outcome,CYP2C9 (gene 1559),inactive
same,outcome,CYP2E1 (gene 1571),inactive
same,outcome,CYP4A11 (gene 1579),inactive
same,outcome,[8],inactive
same,outcome,[9],inactive
same,outcome,[10],inactive
same,outcome,[11],inactive
same,outcome,[12],inactive
same,outcome,CYP3A5 (gene 1577),inactive
same,outcome,[13],inactive
c1ccc(Nc2ccccc2)cc1,outcome,[1],inactive
same,outcome,[2],inactive
same,outcome,Caspase-3 (Homo sapiens),inactive
same,outcome,[3],inactive
same,outcome,[4],inactive
same,outcome,[5],inactive
same,AC50,[6],24.9 µM (active)
same,outcome,[7],inactive
same,outcome,CYP2C8 (gene 1558),inactive
same,outcome,CYP2E1 (gene 1571),inactive
same,outcome,CYP4A11 (gene 1579),inactive
same,outcome,[8],inactive
same,outcome,[9],inactive
same,outcome,[10],inactive
same,outcome,[11],inactive
same,outcome,[12],inactive
same,outcome,CYP3A5 (gene 1577),inactive
same,outcome,[13],inactive
CCCCOCCOCCOCc1cc2c(cc1CCC)OCO2,outcome,[1],inactive
same,outcome,[2],inactive
same,outcome,Caspase-3 (Homo sapiens),inactive
same,outcome,[3],inactive
same,AC50,[4],16.5 µM (active)
same,outcome,[5],inactive
same,AC50,[6],2.28 µM (active)
same,AC50,[7],5.73 µM (active)
same,AC50,CYP2C8 (gene 1558),4.61 µM (active)
same,AC50,CYP2C9 (gene 1559),3.39 µM (active)
same,AC50,CYP2E1 (gene 1571),14 µM (active)
same,outcome,CYP4A11 (gene 1579),inactive
same,outcome,[8],inactive
same,outcome,[9],inactive
same,outcome,[10],inactive
same,outcome,[11],inactive
same,outcome,CYP3A5 (gene 1577),inactive
same,outcome,[13],inactive
C=CCOC(Cn1ccnc1)c1ccc(Cl)cc1Cl (centres undefined),AC50,[1],13.7 µM (active)
same,outcome,[2],inactive
same,outcome,Caspase-3 (Homo sapiens),inactive
same,outcome,[3],inactive
same,AC50,[5],84 µM (active)
same,AC50,[6],31.6 µM (active)
same,AC50,[7],34.3 µM (active)
same,AC50,CYP2C8 (gene 1558),27.2 µM (active)
same,AC50,CYP2C9 (gene 1559),33.1 µM (active)
same,AC50,CYP2E1 (gene 1571),13.1 µM (active)
same,AC50,CYP4A11 (gene 1579),28.1 µM (active)
same,AC50,[9],85 µM (active)
same,outcome,[10],inactive
same,outcome,[11],inactive
same,AC50,CYP3A5 (gene 1577),79.6 µM (active)
same,AC50,[13],28.6 µM (active)
CCCN(CCC)C(=O)SCC,outcome,[1],inactive
same,outcome,[2],inactive
same,outcome,Caspase-3 (Homo sapiens),inactive
same,outcome,[3],inactive
same,outcome,[4],inactive
same,outcome,[5],inactive
same,AC50,[6],11.4 µM (active)
same,outcome,[7],inactive
same,outcome,CYP2C8 (gene 1558),inactive
same,outcome,CYP2C9 (gene 1559),inactive
same,outcome,CYP2E1 (gene 1571),inactive
same,outcome,CYP4A11 (gene 1579),inactive
same,outcome,[8],inactive
same,outcome,[9],inactive
same,outcome,[10],inactive
same,outcome,[11],inactive
same,outcome,[12],inactive
same,outcome,CYP3A5 (gene 1577),inactive
same,outcome,[13],inactive
C[C@]12CC[C@@H]3c4ccc(O)cc4C[C@@H](CCCCCCCCCS(=O)CCCC(F)(F)C(F)(F)F)[C@H]3[C@@H]1CC[C@@H]2O (some centres undefined),AC50,[1],0.0469 µM (active)
same,AC50,[2],0.0682 µM (active)
same,outcome,Caspase-3 (Homo sapiens),inactive
same,outcome,[3],inactive
same,outcome,[4],inactive
same,outcome,[5],inactive
same,AC50,[6],29.9 µM (active)
same,AC50,[7],26 µM (active)
same,AC50,CYP2C8 (gene 1558),32.6 µM (active)
same,AC50,CYP2C9 (gene 1559),28.7 µM (active)
same,AC50,CYP2E1 (gene 1571),20.2 µM (active)
same,AC50,CYP4A11 (gene 1579),30.9 µM (active)
same,AC50,[8],9.92 µM (active)
same,AC50,[9],0.0848 µM (active)
same,AC50,[10],0.119 µM (active)
same,outcome,[11],inactive
same,AC50,[12],24.9 µM (active)
same,AC50,CYP3A5 (gene 1577),15.7 µM (active)
same,AC50,[13],25.8 µM (active)
